Assay results as given in PubChem BioAssay AID489025 (Southern Research Specialized Biocontainment Screening …, 2010).
Out of some 2,300 compounds screened, about 790 (34%) were called active. No rule for the calls is given here. Some of the results follow. Entries with a potency or affinity are not part of this list.

Assay: THP-1 cell cytotoxicity, dose response, cytotoxicity control for non-replicating M. tuberculosis project (AID 489025)
Conditions: THP-1 cell viability; series mostly up to 40 µM

Structure (SMILES)	outcome
Cc1ccc2nc(C)c3c(c2c1)SCC3	inactive
COc1ccc(OCC(=O)Nc2ccc(N3CCN(C(=O)c4ccco4)CC3)cc2)cc1	inactive
Nc1scc(-c2ccncc2)c1Cl	inactive
CCOC(=O)COc1ccc2c(c1)C(=O)CC(C)(c1cccnc1)O2 (stereo unspecified)	inactive
COc1cc(/C=N/Nc2cccc3cccnc23)cc(OC)c1O	inactive
C/C(O)=C\c1nc2ccccc2oc1=O	inactive
Oc1cc(NCc2cccnc2)ccc1-c1nc2ccccc2o1	inactive
CCc1nnc(N/N=C/c2ccc(N3CCC(C)CC3)c([N+](=O)[O-])c2)n1N	inactive
COc1cc(/C=N/N(C)C)ccc1OC(=O)c1cccs1	inactive
O=C(COc1ccc2c(c1)CCC2)Nc1ccccn1	inactive
Cc1cccc2c(CC(=O)O)noc12	inactive
COc1ccc(/C=C/c2nc3ccccc3c(=O)o2)cc1	inactive
COc1cc(OC)cc(-c2nc3ccccc3c(=O)o2)c1	inactive
O=C(C/C=N\OCc1ccc([N+](=O)[O-])cc1)Nc1ccc(Cl)cc1	inactive
O=C(COC(=O)CC1CCCC1)Nc1ccc(OC(F)F)cc1	inactive
COCCCNC(=O)COC(=O)c1ccc(-c2nc3ccccc3s2)s1	inactive
CCc1ccc(C(=O)COC(=O)c2ccc(Cl)nc2)cc1	inactive
CC(C)Cn1c(N)c(C(=O)COC(=O)c2ccc([N+](=O)[O-])o2)c(=O)n(C)c1=O	inactive
Oc1oc(-c2ccco2)nc1C=Nc1cccc(Cl)c1	inactive
CCCCCn1nnc2c(=O)oc3ccccc3c21	inactive
CCOc1ccc(OCC(=O)OCc2cc(=O)n3cc(Br)ccc3n2)cc1	inactive
CCOC(=O)c1nc2sc3c(c2c(=O)[nH]1)CCC(C)C3 (stereo unspecified)	inactive
Nc1nonc1C(=O)NCCN=Cc1cc(Cc2ccccc2)cc(Br)c1O	inactive
COc1cccc(COC(=O)CCNC(=O)c2ccc(Cl)cc2)c1OC	inactive
COc1ccccc1C(c1nnnn1Cc1ccccc1)N1CCC(C(N)=O)CC1 (stereo unspecified)	inactive

Structure (SMILES)	outcome
CCCCNC(=O)N1CCc2ccccc2C1	inactive
C/C(=N\NC(=O)c1ccc([N+](=O)[O-])c(C)c1)c1ccccc1Cl	inactive
COc1ccc(N=N/C(=C\O)C(=O)c2ccco2)cc1	inactive
CCOC(=O)c1cc(-c2c(Cl)cccc2Cl)no1	inactive
O=C(OCCCOC(=O)c1ccc([N+](=O)[O-])o1)c1ccc([N+](=O)[O-])o1	inactive
Cc1[nH]c2ccccc2c1C(=O)C(C)OC(=O)c1ccc([N+](=O)[O-])o1 (stereo unspecified)	inactive
Cc1ccc(C(=O)O/N=C(\N)c2cccc([N+](=O)[O-])c2)cc1	inactive
N=c1oc2ccccc2cc1C(=O)NC1CCCCCC1	inactive
O=C(Nc1nccs1)c1cc2cc(Cl)ccc2oc1=O	inactive
O=C(COC(=O)c1cccc(C(F)(F)F)c1)NCc1ccccc1	inactive
CCOC(=O)c1cn(Cc2cccc(Cl)c2)nn1	inactive
CSc1ccccc1NC(=O)c1cc(C(C)C)on1	inactive
CCCCNS(=O)(=O)c1ccc(OCC(=O)OC)cc1	inactive
O=c1oc(/C=C/c2ccc([N+](=O)[O-])s2)nc2ccccc12	inactive
C=C(C)C1Cc2cc3ccc(=O)oc3cc2O1 (stereo unspecified)	inactive
C/C(=N\NC(=O)c1nn(C)cc1Cl)c1ccncc1	inactive
CCOc1ccc(-c2cc(CCCC(=O)NCCC(C)C)no2)cc1	inactive
O=c1c(=Nc2ccccc2O)c(=O)c2ccccc12	inactive
O=C(O)c1[nH]c(=O)[nH]c(=O)c1F	inactive
CCOC(=O)CN1NC2(CCC(C)CC2)NC1=S (stereo unspecified)	inactive
CCc1cc(C(c2ccncc2)N2CCN(C)CC2)c(NC(=O)c2ccccc2)s1 (stereo unspecified)	inactive
Cc1ccc(C(=O)Oc2cccc(-n3cnnn3)c2)cc1	inactive
CCc1ccc(NC(=O)C(=O)NNC(=O)c2cccc(OC)c2)cc1	inactive
COC(=O)COc1ccc(-c2ccc(F)cc2)cc1C=O	inactive
Cc1ccc(CCC(=O)Nc2cc(Cl)ccc2Cl)o1	inactive

Structure (SMILES)	outcome
O=[N+]([O-])c1ccc(/C=N/NS(=O)(=O)c2ccc(Cl)cc2)o1	inactive
COc1ccc(/C=N/NC(=O)C(=O)NCc2cccnc2)cc1OC	inactive
Cc1ccc(CCC(=O)Nc2ccc([N+](=O)[O-])cc2)o1	inactive
Cc1ccc(OCC(=O)N/N=C/c2ccc([N+](=O)[O-])o2)cc1	inactive
Cc1ncsc1CCOC(=O)c1ccc([N+](=O)[O-])cc1	inactive
Oc1ccc(Br)cc1-c1ccn[nH]1	inactive
CCCCNC(=O)COC(=O)c1cc(F)c(F)cc1Cl	inactive
C=Cc1cccc(NC(=O)COc2ccccc2)c1	inactive
Cc1nn(-c2ccccc2)nc1C(=O)c1c(C)[nH]n(-c2ccccc2)c1=O	inactive
CCC(C)c1ccc(O)c(/C=N/O)c1 (stereo unspecified)	inactive
O=[N+]([O-])c1cc2oc3c(c2c(C=NCc2ccccc2)c1O)CCCC3	inactive
O=C(N/N=C/C=C/c1ccco1)c1ccncc1	inactive
Nc1ccc(C(=O)N/N=C\C=C\c2ccc([N+](=O)[O-])cc2)cc1	inactive
O=C(COC(=O)CCC(=O)c1ccc(F)cc1)Nc1ccc(F)cc1F	inactive
COc1cccc(OC(=O)c2cc3ccccc3oc2=O)c1	inactive
CCC(=O)N1CCN(c2cc3c(cc2F)c(=O)c(C(=O)O)cn3CC)CC1	inactive
CC(C)OC(=O)CCCCCN1C(=O)CSC1=S	inactive
O=C(OCC#CCSc1nnc(-c2ccccc2)o1)c1ccco1	inactive
COC(=O)CCCCCN1C(=O)/C(=C\c2ccncc2)SC1=S	inactive
Cc1ccc(C(=O)c2cncc(Br)c2)cc1	inactive
CCCCN1C(=O)C2(NNc3ccccc3O2)c2ccccc21 (stereo unspecified)	inactive
COC(=O)COc1ccc2c(=O)c(Oc3ccccc3)c(C)oc2c1	inactive
O=C(NNc1ccc([N+](=O)[O-])cc1)C1CC2CCCC(C1)C2=O (stereo unspecified)	inactive
O=C(C/C=N\OCc1ccc([N+](=O)[O-])cc1)Nc1ccc(Br)cc1	inactive
NC(N)=N/N=C/c1cc([N+](=O)[O-])ccc1O	inactive

Structure (SMILES)	outcome
O=C(NCC1CCCCC1)c1ccc([N+](=O)[O-])cc1	inactive
CCCC(=O)Nc1cccc(-c2nc3ccccc3c(=O)o2)c1	inactive
C#CCOc1coc(COC(=O)c2ccccc2)cc1=O	inactive
CC1C/C(=N/N2C(=O)CSC2=S)CC(C)(C)C1 (stereo unspecified)	inactive
CCCCCCC1CC(C)(C(=O)CNc2nncs2)OC1=O (stereo unspecified)	inactive
CC1=NN(C(=O)c2csc(C)c2C)C(O)(C(F)(F)F)C1 (stereo unspecified)	inactive
Nc1cccn2c(-c3ccc(Cl)cc3)cnc12	inactive
Cc1ccc(C(=O)Nc2nccs2)cc1	inactive
CCN1CCN(C(=O)CN(Cc2ccccc2)S(C)(=O)=O)CC1	inactive
C/C(=N\NC(=O)c1cc([N+](=O)[O-])cc([N+](=O)[O-])c1)c1ccco1	inactive
CC(C)c1ccc(C2=C(O)c3ccccc3C(=O)C2=O)cc1	inactive
N#CC1=C(N)Oc2n[nH]c(-c3cccnc3)c2C1c1ccc([N+](=O)[O-])o1 (stereo unspecified)	inactive
CCCc1cc(C(=O)Nc2ccccc2SC)no1	inactive
CCOC(=O)c1c(C)nc2cc(C)ccn12	inactive
Cc1c(-c2ccc(Br)cc2)nc2ccccn12	inactive
c1ccc(-c2noc(CC3CCCCC3)n2)nc1	inactive
CCCCCC1CC(CC(=O)NC(=S)Nc2ccc([N+](=O)[O-])cc2)C(=O)O1 (stereo unspecified)	inactive
O=C(N/N=C/c1ccc[nH]1)c1ccc(Cl)cc1	inactive
Cc1ccc(-c2nnc(NC3CCCC3)s2)cc1	inactive
CCOC(=O)COc1cc(N)c(Cl)cc1Cl	inactive
CCCCc1ccc(NS(=O)(=O)c2c(C)n(C)c(=O)n(C)c2=O)cc1	inactive
CN1CCN(/N=C/c2ccc(-c3ccc([N+](=O)[O-])cc3Cl)o2)CC1	inactive
c1ccc(-c2nnc(SCc3cn4ccsc4n3)o2)cc1	inactive
COC(=O)[C@@H](NC(=O)c1cc(COc2cncc(Cl)c2)on1)c1ccccc1	inactive
N#CC(C(=O)NCc1ccco1)c1nc2ccccc2nc1N1CCOCC1 (stereo unspecified)	inactive

Structure (SMILES)	outcome
CCOC(=O)C1CCN(c2nc3cc(OC)ccc3cc2C#N)CC1	inactive
CCCCCCOc1ccc(C(=O)O)cc1C#N	inactive
Cc1ccc(C)c(NC(=O)COC(=O)c2cc3ccccc3oc2=O)c1	inactive
CC(NC(=O)COc1ccc(-c2ccccc2)cc1)C1CCCO1 (stereo unspecified)	inactive
CC(C)OC(=O)COc1ccc(-c2ccccc2)cc1	inactive
COC(=O)c1ccc(CSc2nnc(-c3ccncc3)o2)o1	inactive
COCCCn1c(=NC(=O)c2ccccc2)c(C#N)cc2c(=O)n3cccc(C)c3nc21	inactive
O=C(COC(=O)c1ccccn1)Nc1cccc(Cl)c1Cl	inactive
O=C(Nc1ccn(Cc2ccccc2)n1)c1ccc(F)cc1	inactive
CN(CCCCOc1ccc(F)cc1)Cc1ccccc1	inactive
C=CCN=C1SC(CC)C(=O)N1S(=O)(=O)c1ccc(C)cc1 (stereo unspecified)	inactive
Cc1ccc(Sc2ccc(/C=C3/C(=O)NN(c4ccccc4)C3=O)o2)cc1	inactive
Cc1ccc(N=Nc2c(C)[nH]n(C(N)=S)c2=O)cc1C	inactive
O=[N+]([O-])c1ccccc1C1Nc2cccc3cccc(c23)N1	inactive
CCOc1ccc(NCC(=O)c2ccc(C)cc2)cc1	inactive
Cc1cc(/C=N\NC(=O)c2cccs2)c(C)n1-c1ccc2ncccc2c1	inactive
NC(N)=N/N=C/c1cccc([N+](=O)[O-])c1O	inactive
Cc1cccc(Cc2cnc(NC(=O)C3=NCCN3)s2)c1	inactive
COc1cc(/C=C2/C(=O)NN(c3ccc(Cl)cc3)C2=O)ccc1OC(=O)c1ccco1	inactive
COC(=O)C1CC(=O)N(c2ccc(OCc3ccccc3Cl)cc2)C1 (stereo unspecified)	inactive
O=C(CCC1CCCCC1)NCc1ccc(F)cc1	inactive
